Laboratory results reported in PubChem BioAssay (EPA / NIEHS).
The source made the active and inactive calls. The calls were made as follows: active = hit-call score of the fitted dose curve at least 0.9, where 1 is the maximum; inactive = score below 0.9.

Experiments:
[1] = ATG_AP_1_CIS: Attagene CIS-FACTORIAL HepG2 Assay for human Activator Protein 1 (AP-1) (AID 2282931); conditions: HepG2 Attagene cis-factorial AP-1 reporter mRNA; actives raise or lower the signal
Method in brief: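 Fluorescence of labelled PCR fragments separated by capillary electrophoresis gives reporter mRNA levels. HepG2 with transfected cis-regulated reporter units, 24 h exposure; DMSO serves as baseline for bidirectional curve fits.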

[2] = ATG_AP_2_CIS: Attagene CIS-FACTORIAL HepG2 Assay for human Activator Protein 2 (AP-2) (AID 2282932); conditions: HepG2 AP-2 cis-reporter, Attagene transcription factor profiling; actives raise or lower the signal
Method in brief: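 Transiently transfected HepG2 cells are exposed to chemical for 24 h. Reporter transcripts are then measured as fluorescence following RT-PCR and capillary separation, and gain- or loss-of-signal is fitted relative to DMSO.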

[3] = ATG_BRE_CIS: Attagene CIS-FACTORIAL HepG2 Assay for human Bone Morphogenetic Protein (BMP) Response Element (BRE) (AID 2282933); conditions: HepG2 BMP response element reporter, Attagene transcription factor profiling; actives raise or lower the signal
Method in brief: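 Gain- or loss-of-signal was derived by bidirectional fitting against DMSO controls. The signal came from reporter mRNA, measured by RT-PCR and capillary electrophoresis, in HepG2 cells transiently carrying multiple reporter units and dosed for 24 h.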

[4] = target: Retinoic acid receptor alpha (Homo sapiens) (UniProt P10276); experiment: ATG_DR5_RAR_CIS: Attagene CIS-FACTORIAL HepG2 Assay for human Retinoic Acid Receptor Alpha (RARE), DR5 submotif (AID 2282934); conditions: HepG2 Attagene cis-factorial RARE DR5 reporter, mRNA; actives raise or lower the signal
Chain of Retinoic acid receptor alpha (Homo sapiens) (P10276 whole entry, looked up): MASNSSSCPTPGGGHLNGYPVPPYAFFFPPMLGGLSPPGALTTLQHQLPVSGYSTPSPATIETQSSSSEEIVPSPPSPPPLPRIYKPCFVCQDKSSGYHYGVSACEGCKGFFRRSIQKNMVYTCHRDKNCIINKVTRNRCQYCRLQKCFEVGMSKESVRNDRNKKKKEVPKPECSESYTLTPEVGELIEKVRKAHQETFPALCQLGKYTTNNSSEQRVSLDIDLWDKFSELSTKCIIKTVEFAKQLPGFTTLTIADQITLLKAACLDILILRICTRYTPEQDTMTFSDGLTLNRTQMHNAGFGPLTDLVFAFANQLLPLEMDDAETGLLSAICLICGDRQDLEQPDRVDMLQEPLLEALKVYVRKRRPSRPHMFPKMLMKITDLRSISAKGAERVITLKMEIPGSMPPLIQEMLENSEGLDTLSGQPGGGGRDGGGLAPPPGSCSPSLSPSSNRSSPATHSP
Method in brief: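 Transient MRTU transfection of HepG2; 24 h compound treatment; TriZol RNA, oligo(dT) RT, PCR, FAM labelling, capillary electrophoresis. Bidirectional fit vs DMSO. Endogenous TF activity at DR5 RARE.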

[5] = target: Transcription factor E2F1 (Homo sapiens) (UniProt Q01094); experiment: ATG_E2F_CIS: Attagene CIS-FACTORIAL HepG2 Assay for human E2F Transcription Factor 1 (AID 2282935); conditions: HepG2 Attagene cis-reporter, E2F reporter RNA transcripts; actives raise or lower the signal
Chain of Transcription factor E2F1 (Homo sapiens) (Q01094 whole entry, looked up): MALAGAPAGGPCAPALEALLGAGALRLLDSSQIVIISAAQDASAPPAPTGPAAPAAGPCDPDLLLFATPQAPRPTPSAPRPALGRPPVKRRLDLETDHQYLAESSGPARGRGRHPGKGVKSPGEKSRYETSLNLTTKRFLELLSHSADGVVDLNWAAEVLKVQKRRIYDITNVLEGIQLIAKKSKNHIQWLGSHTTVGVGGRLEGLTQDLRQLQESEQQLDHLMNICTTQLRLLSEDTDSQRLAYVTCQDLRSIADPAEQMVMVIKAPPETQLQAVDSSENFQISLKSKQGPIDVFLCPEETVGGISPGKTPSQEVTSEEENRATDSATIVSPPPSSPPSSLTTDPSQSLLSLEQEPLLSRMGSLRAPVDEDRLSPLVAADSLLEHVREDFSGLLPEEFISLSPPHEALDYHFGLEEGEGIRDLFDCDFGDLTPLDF
Method in brief: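 Fluorescent RT-PCR products, digested with HpaI for 2 h at 37 C, are separated by capillary electrophoresis. Source RNA comes from transfected HepG2 cultures treated for 24 h.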

[6] = ATG_E_Box_CIS: Attagene CIS-FACTORIAL HepG2 Assay for human Enhancer Box (E-box) (AID 2282936); conditions: HepG2 E-box cis-reporter transcription, actives raise or lower the signal
Method in brief: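 Fluorescent reporter fragments separated by capillary electrophoresis gave the signal; mRNA came from HepG2 cells transfected with cis-element reporters and treated 24 h. Curves fitted bidirectionally relative to DMSO controls.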

[7] = ATG_M_61_CIS: Attagene CIS-FACTORIAL HepG2 Assay for M61 Transcription Factor (Internal Marker) (AID 2282937); conditions: HepG2 Attagene CIS-FACTORIAL M61 internal marker reporter; actives raise or lower the signal
Method in brief: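 This endpoint serves as an internal background control within a multiplexed HepG2 cis-reporter panel. Cells are exposed for 24 h; reporter mRNA is amplified, fluorescently labelled and sized by capillary electrophoresis, with DMSO as negative control.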

[8] = ATG_EGR_CIS: Attagene CIS-FACTORIAL HepG2 Assay for human Early Growth Response 1 (EGR1) (AID 2282938); conditions: HepG2 Attagene CIS-FACTORIAL EGR reporter mRNA; actives raise or lower the signal
Method in brief: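 HepG2, transient MRTU transfection (cis promoters), 24 h compound. RNA → RT (oligo-dT) → PCR → 6-FAM labelling → HpaI cut → CE fluorescence. Bidirectional fit, DMSO baseline.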

[9] = ATG_ERE_CIS: Attagene CIS-FACTORIAL HepG2 Assay for Estrogen Response Element (ERE) (AID 2282940); conditions: HepG2 ERE cis-reporter, Attagene RNA transcript; actives raise or lower the signal
Method in brief: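 HepG2, transient cis-reporter units, 24 h exposure. RNA isolated, oligo(dT) RT, reporter-specific PCR, FAM extension, HpaI cut, CE detection. Gain/loss-of-signal vs DMSO.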

[10] = ATG_Ets_CIS: Attagene CIS-FACTORIAL HepG2 Assay for human Erythroblast Transformation Specific (ETS) (AID 2282941); conditions: HepG2 ETS cis-reporter transcription, actives raise or lower the signal
Method in brief: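 RT-PCR/capillary electrophoresis fluorescence read-out of reporter mRNA; HepG2 transient multi-reporter transfection; 24 h compound exposure; gain or loss of signal fitted bidirectionally relative to DMSO.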

[11] = target: Hepatocyte nuclear factor 3-beta (Homo sapiens) (UniProt Q9Y261); experiment: ATG_FoxA2_CIS: Attagene CIS-FACTORIAL HepG2 Assay for human Forkhead box A2 (FOXA2) (AID 2282942); conditions: HepG2 cis-reporter transcription factor activity, 24 h; actives raise or lower the signal
Chain of Hepatocyte nuclear factor 3-beta (Homo sapiens) (Q9Y261 whole entry, looked up): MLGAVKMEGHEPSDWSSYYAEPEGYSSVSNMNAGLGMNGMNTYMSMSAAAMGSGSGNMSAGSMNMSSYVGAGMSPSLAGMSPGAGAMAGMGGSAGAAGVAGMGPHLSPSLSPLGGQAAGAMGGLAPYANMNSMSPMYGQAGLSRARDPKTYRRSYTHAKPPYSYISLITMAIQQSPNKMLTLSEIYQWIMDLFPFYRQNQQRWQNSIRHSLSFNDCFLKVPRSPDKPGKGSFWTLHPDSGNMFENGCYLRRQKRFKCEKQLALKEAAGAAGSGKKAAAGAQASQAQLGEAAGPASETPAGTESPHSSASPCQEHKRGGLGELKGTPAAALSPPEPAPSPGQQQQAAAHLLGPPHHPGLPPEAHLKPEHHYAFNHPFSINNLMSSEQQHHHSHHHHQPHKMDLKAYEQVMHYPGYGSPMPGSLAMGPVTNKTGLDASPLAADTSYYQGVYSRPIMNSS
Method in brief: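 Cells: HepG2, transient multiplex reporter transfection. Exposure 24 h. Detection: reporter-specific RT-PCR, fluorescent labelling, restriction digest, capillary electrophoresis. Analysis: bidirectional curve fit, DMSO as negative control.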

[12] = ATG_FoxO_CIS: Attagene CIS-FACTORIAL HepG2 Assay for human Forkhead box O (FoxO) (AID 2282943); conditions: HepG2 Attagene cis-reporter, FoxO element, mRNA; actives raise or lower the signal
Method in brief: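 HepG2, transient MRTU transfection (cis element, endogenous TFs). Dose 24 h. TriZol RNA → oligo(dT) RT → PCR → 6-FAM primer extension → HpaI cut → CE. Gain/loss vs DMSO.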

[13] = ATG_GATA_CIS: Attagene CIS-FACTORIAL HepG2 Assay for human GATA Binding Protein (AID 2282944); conditions: HepG2 GATA cis-element reporter, Attagene multiplex mRNA; actives raise or lower the signal
Method in brief: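 DMSO serves as negative control and baseline for bidirectional fitting of reporter mRNA changes. HepG2 cells bearing transiently transfected cis-promoter reporters were exposed 24 h; transcripts detected via RT-PCR and capillary electrophoresis.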

[14] = ATG_GLI_CIS: Attagene CIS-FACTORIAL HepG2 Assay for human Zinc Finger Protein GLI1 (AID 2282945); conditions: HepG2, Attagene cis-factorial reporter mRNA, GLI element; actives raise or lower the signal
Method in brief: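 Bidirectional curve fits relative to DMSO, using reporter mRNA levels from RT-PCR plus capillary electrophoresis. Cells were HepG2 transiently carrying cis-regulated reporter constructs, harvested 24 h after dosing.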

[15] = target: Bile acid receptor (Homo sapiens) (UniProt Q96RI1); experiment: ATG_IR1_CIS: Attagene CIS-FACTORIAL HepG2 Assay for human Nuclear Receptor Subfamily 1 Group H Member 4 (NR1H4), IR1 submotif (AID 2282946); conditions: IR1 reporter transcription, actives raise or lower the signal
Chain of Bile acid receptor (Homo sapiens) (Q96RI1 whole entry, looked up): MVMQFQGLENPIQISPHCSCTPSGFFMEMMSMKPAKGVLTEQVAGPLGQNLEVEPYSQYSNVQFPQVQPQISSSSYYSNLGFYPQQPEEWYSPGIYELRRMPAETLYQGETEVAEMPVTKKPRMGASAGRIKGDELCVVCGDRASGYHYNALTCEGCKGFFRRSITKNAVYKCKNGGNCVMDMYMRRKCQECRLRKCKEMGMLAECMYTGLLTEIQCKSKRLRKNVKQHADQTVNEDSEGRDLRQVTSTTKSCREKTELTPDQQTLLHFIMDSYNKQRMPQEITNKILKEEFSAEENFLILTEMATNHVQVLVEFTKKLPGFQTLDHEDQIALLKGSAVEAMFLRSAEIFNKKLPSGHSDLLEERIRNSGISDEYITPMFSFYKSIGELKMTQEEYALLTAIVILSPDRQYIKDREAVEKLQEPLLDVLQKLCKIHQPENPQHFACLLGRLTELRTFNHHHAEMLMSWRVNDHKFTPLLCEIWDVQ
Method in brief: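 HepG2 cells transiently transfected with multiplexed cis-element reporter units read endogenous transcription factor activity. After 24 h compound exposure, reporter mRNA was quantified by RT-PCR, fluorescent labelling, HpaI digestion and capillary electrophoresis; bidirectional fitting versus DMSO baseline.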

[16] = ATG_GRE_CIS: Attagene CIS-FACTORIAL HepG2 Assay for human Glucocorticoid Response Elements (GRE) (AID 2282947); conditions: HepG2 GRE cis-reporter, Attagene multiplex mRNA; actives raise or lower the signal
Method in brief: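 Multiplexed cis-reporter mRNA induction, HepG2, 24 h post-dose. RT-PCR, FAM-labelled, HpaI-digested amplicons by CE. Bidirectional fit vs DMSO.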

[17] = ATG_ISRE_CIS: Attagene CIS-FACTORIAL HepG2 Assay for human Interferon Regulatory Factor 1 (IRF1) binding to an Interferon-Stimulated Response Element (ISRE) (AID 2282948); conditions: HepG2 ISRE cis-reporter (Attagene), mRNA transcription readout; actives raise or lower the signal
Method in brief: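 Read-out: fluorescent RT-PCR products resolved by capillary electrophoresis, reporting endogenous transcription factor activity via ISRE-driven reporter mRNA in transfected HepG2 cells dosed for 24 h; gain or loss fitted relative to DMSO.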

[18] = ATG_M_32_CIS: Attagene CIS-FACTORIAL HepG2 Assay for M32 Transcription Factor (Internal Marker) (AID 2282949); conditions: HepG2 Attagene cis-factorial M32 reporter, mRNA; actives raise or lower the signal;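 also: background control marker of the multiplexed CIS panel rather than a real target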
Method in brief: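 Using DMSO as baseline, bidirectional curve fits were applied to reporter mRNA signals. These came from transiently transfected HepG2 cells exposed for 24 h, with RNA analysed by RT-PCR, FAM primer extension, HpaI digestion and CE.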

[19] = ATG_M_06_CIS: Attagene CIS-FACTORIAL HepG2 Assay for M06 Transcription Factor (Internal Marker) (AID 2282950); conditions: HepG2 Attagene CIS-FACTORIAL M06 internal marker reporter; actives raise or lower the signal
Method in brief: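 Fluorescence-labelled RT-PCR products from cis-promoter reporter units, cut with HpaI and resolved by capillary electrophoresis, give the signal. Cells are human HepG2, dosed for 24 h. Serves as background control, fitted relative to DMSO.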

[20] = ATG_M_19_CIS: Attagene CIS-FACTORIAL HepG2 Assay for M19 Transcription Factor (Internal Marker) (AID 2282939); conditions: HepG2 Attagene CIS-FACTORIAL M19 internal marker reporter; actives raise or lower the signal
Method in brief: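 Following a 24 h exposure, RNA from transfected HepG2 cells was reverse-transcribed, PCR-amplified with reporter-specific primers, end-labelled with 6-FAM and HpaI-digested before capillary separation. Values represent gain or loss versus DMSO.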

Measured: AC50

ClC1(Cl)C2(Cl)C3(Cl)C4(Cl)C(Cl)(Cl)C5(Cl)C3(Cl)C1(Cl)C5(Cl)C24Cl (centres undefined)
inactive: [1] | [2] | [3] | [4] | [5] | [6] | [7] | [8] | [9] | [10] | [11] | [12] | [13] | [14] | [15] | [16] | [17] | [18] | [19]

Cc1ccc(N)cc1Cl
inactive: [1] | [2] | [3] | [4] | [5] | [6] | [7] | [8] | [9] | [10] | [11] | [12] | [13] | [14] | [17] | [18] | [19]

Clc1ccc(C2(Cn3cncn3)CC(Br)CO2)c(Cl)c1 (centres undefined)
inactive: [2] | [5] | [6] | [7] | [8] | [20] | [10] | [11] | [12] | [13] | [14] | [15] | [16] | [17] | [18] | [19]
active: [1] 35.5 µM | [3] 99.5 µM | [9] 2.54 µM

CCOC(=O)Nc1cccc(OC(=O)Nc2ccccc2)c1
inactive: [1] | [2] | [3] | [4] | [5] | [6] | [7] | [8] | [20] | [9] | [10] | [11] | [12] | [13] | [14] | [16] | [17] | [18] | [19]

CC1(C)CCC(Cc2ccc(Cl)cc2)C1(O)Cn1cncn1 (centres undefined)
active: [1] 33.4 µM | [3] 52.3 µM | [9] 7.52 µM
inactive: [2] | [5] | [6] | [7] | [8] | [20] | [10] | [11] | [12] | [13] | [14] | [15] | [17] | [18] | [19]

CCC[CH2][Sn]([Cl])([Cl])[Cl]
inactive: [1] | [2] | [3] | [5] | [6] | [7] | [8] | [20] | [9] | [10] | [11] | [12] | [13] | [14] | [15] | [16] | [17] | [18] | [19]

CCCCP(CCCC)CCCC
inactive: [1] | [2] | [3] | [5] | [6] | [7] | [8] | [20] | [10] | [11] | [12] | [13] | [14] | [15] | [17] | [18] | [19]
active: [9] 72.5 µM
